Many of the other results were omitted from the sample, so hits are more common in it than they were.
miR-122 inh: miR-122 suppressors via Renilla sensor increase, primary screen, cell-based, Huh7 psiCHECK-miR122, Renilla luciferase, single point; 340,000 tested, 0.14% active; activation, % at 12.5 µM; 48 h;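 active means mean activation of 30% or more, with every replicate also reaching 30%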;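 further: 0% = median of neutral control wells and 100% = median of positive control wells; higher luciferase signal means stronger suppression of miR-122 activity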
Active calls of the source: *.

SMILES	miR-122 inh
CC(C)(CNC(=S)NCCc1ccccc1)CNC(=S)NCCc1ccccc1	-279.8
O=[N+]([O-])c1ccc(/C=N/n2cnc3ccccc32)s1	47.8*
c1ccc(CCNc2nnnn2-c2ccccc2)cc1	45.5*
Cc1ccc(-c2cnc3c(c2)C(=O)N([C@@H](C)CO)C[C@@H](C)[C@@H](CN(C)C(=O)Cc2ccncc2)O3)cc1	10.2
C[C@@H]1CN([C@@H](C)CO)C(=O)c2cc(-c3cccc(C#N)c3)cnc2O[C@@H]1CN(C)C	-5.6
C[C@H](CO)N1C[C@H](C)[C@@H](CN(C)C(=O)Cc2ccccn2)Oc2ncc(-c3cccc(C(=O)N(C)C)c3)cc2C1=O	0.4
O=C1CC(c2ccco2)CC(O)=C1C=Nc1cc(Cl)ccc1O (configuration not stated)	31.2*
C[C@@H]1CN([C@@H](C)CO)C(=O)Cc2cc(N(C)C)ccc2O[C@@H]1CN(C)Cc1ccc(C(=O)Nc2ccccc2N)cc1	-141.7
CO[C@@H]1CN(C)C(=O)c2cc(NC(C)=O)ccc2OC[C@H](C)N(C(=O)c2ccccc2)C[C@@H]1C	-0.9
CN1C(=O)c2cc(NC(=O)NCc3ccccc3)ccc2OC[C@@H]2O[C@@H](CC(=O)NCC3CCCCC3)CC[C@@H]21	-120.0
CCC(=O)N(C)C[C@@H]1Oc2cc(C#Cc3cccnc3)ccc2S(=O)(=O)N([C@@H](C)CO)C[C@@H]1C	3.5
CC(C)C#Cc1cnc2c(c1)C(=O)N([C@H](C)CO)C[C@@H](C)[C@H](CN(C)C(=O)CC1CC1)O2	-5.6
CCCCCCCN(C(=O)CCl)c1cccc(C)c1	66.3*
C[C@H]1CN([C@@H](C)CO)C(=O)c2cc(C#Cc3cccnc3)cnc2O[C@@H]1CN(C)S(C)(=O)=O	-1.4
COc1cccc(-c2cnc3c(c2)C(=O)N([C@H](C)CO)C[C@H](C)[C@H](CN(C)S(=O)(=O)c2ccc(C)cc2)O3)c1	-1.2
C[C@@H]1CN([C@H](C)CO)C(=O)c2cc(C#Cc3cccnc3)cnc2O[C@H]1CN(C)S(C)(=O)=O	-0.8
C[C@H](CO)N1C[C@H](C)[C@H](CN(C)C(=O)C2CC2)Oc2ncc(C#Cc3cccc(F)c3)cc2C1=O	-12.5
C/C=C/c1ccc2c(c1)O[C@H](CN(C)C(=O)CC1CC1)[C@@H](C)CN([C@@H](C)CO)S2(=O)=O	-4.0
Cc1ccccc1NCN1C(=O)C2C3C=CC(C3)C2C1=O (configuration not stated)	33.6*
CCC(=O)N(C)C[C@H]1Oc2cc(C#Cc3ccccc3)ccc2S(=O)(=O)N([C@@H](C)CO)C[C@H]1C	48.4*
COCC(=O)N(C)C[C@@H]1Oc2cc(-c3ccccc3)ccc2S(=O)(=O)N([C@@H](C)CO)C[C@H]1C	4.5
O=C(Nc1ccc(S(=O)(=O)NCCc2ccccc2)cc1)c1ccco1	-364.6
C[C@@H]1CN([C@@H](C)CO)C(=O)c2cccc(N(C)C)c2O[C@@H]1CN(C)Cc1ccc(C(=O)Nc2ccccc2N)cc1	-109.3
C[C@H]1CN([C@@H](C)CO)C(=O)c2cc(Br)cnc2O[C@@H]1CN(C)C(=O)c1cccnc1	-1.1
CCCC#Cc1ccc2c(c1)O[C@@H](CN(C)S(C)(=O)=O)[C@@H](C)CN([C@@H](C)CO)S2(=O)=O	7.6
SMILES	miR-122 inh
C[C@H](CO)N1C[C@H](C)[C@H](CN(C)C(=O)Cc2ccccn2)Oc2cc(-c3ccc(C(=O)N(C)C)cc3)ccc2S1(=O)=O	4.0
COc1cccc(-c2cnc3c(c2)C(=O)N([C@H](C)CO)C[C@H](C)[C@H](CN(C)Cc2cccc(C(F)(F)F)c2)O3)c1	0.5
CCC(=O)N(C)C[C@@H]1Oc2ncc(C#CC3(O)CCCC3)cc2C(=O)N([C@H](C)CO)C[C@@H]1C	0.5
COc1cccc(NC(=O)N(C)C[C@@H]2Oc3cc(C#Cc4ccccc4)ccc3S(=O)(=O)N([C@H](C)CO)C[C@H]2C)c1	2.3
C[C@@H]1CN([C@H](C)CO)C(=O)c2cc(/C=C/c3ccccc3)cnc2O[C@@H]1CN(C)C(=O)c1cccnc1	3.8
C[C@@H]1CN([C@@H](C)CO)S(=O)(=O)c2ccc(C#Cc3ccccc3F)cc2O[C@H]1CN(C)C(=O)Cc1ccccc1	-2.1
COCC(=O)N(C)C[C@H]1Oc2cc(-c3ccccc3F)ccc2S(=O)(=O)N([C@H](C)CO)C[C@H]1C	46.4*
CO[C@H]1CN(C)C(=O)c2cc(NC(=O)Nc3ccccc3)ccc2OC[C@@H](C)NC[C@@H]1C	0.1
COc1ccccc1-c1cnc2c(c1)C(=O)N([C@@H](C)CO)C[C@H](C)[C@@H](CN(C)CC1CCCC1)O2	6.2
C[C@H](CO)N1C[C@H](C)[C@H](CN(C)Cc2ccncc2)Oc2ncc(C#CC3(O)CCCC3)cc2C1=O	0.9
COc1ccc(NS(=O)(=O)c2cc(NC(=O)c3ccc(F)cc3)ccc2OC)cc1	-108.4
CCC(=O)Nc1ccc2c(c1)OC[C@H](C)N(CCC(F)(F)F)C[C@@H](C)[C@H](OC)CN(C)C2=O	0.5
COCC#Cc1cnc2c(c1)C(=O)N([C@@H](C)CO)C[C@H](C)[C@H](CN(C)C(=O)Nc1ccc(OC)cc1)O2	-22.6
COc1ccccc1C#Cc1ccc2c(c1)O[C@@H](CN(C)Cc1ccncc1)[C@H](C)CN([C@H](C)CO)S2(=O)=O	6.6
CCCNC(=O)N(C)C[C@@H]1Oc2cc(C#CCOC)ccc2S(=O)(=O)N([C@@H](C)CO)C[C@H]1C	-19.1
COc1ccc(C#Cc2ccc3c(c2)O[C@@H](CN(C)C(=O)NC2CCCCC2)[C@H](C)CN([C@@H](C)CO)S3(=O)=O)cc1	-16.6
COCC#Cc1ccc2c(c1)O[C@H](CN(C)C(=O)COC)[C@H](C)CN([C@H](C)CO)S2(=O)=O	12.6
COC(=O)C1=C(C)N=C2SC(C#N)=C(N)N2C1c1cc(OC)c(OC)c(OC)c1 (configuration not stated)	37.6*
C[C@H](CO)N1C[C@H](C)[C@@H](CN(C)C(=O)C2CC2)Oc2ncc(C#Cc3cccc(F)c3)cc2C1=O	-0.7
CCC(=O)N(C)C[C@H]1Oc2cc(-c3cccc(C#N)c3)ccc2S(=O)(=O)N([C@H](C)CO)C[C@H]1C	8.5
COc1cccc(-c2cnc3c(c2)C(=O)N([C@H](C)CO)C[C@H](C)[C@@H](CN(C)Cc2ccccc2)O3)c1	4.3
CCC(=O)N(C)C[C@@H]1Oc2cc(-c3cccc(C#N)c3)ccc2S(=O)(=O)N([C@H](C)CO)C[C@H]1C	4.3
C[C@H]1CN([C@@H](C)CO)S(=O)(=O)c2ccc(-c3ccc(C#N)cc3)cc2O[C@H]1CN(C)C(=O)C1CC1	-10.7
C[C@@H]1CN([C@H](C)CO)C(=O)c2cc(-c3ccc(F)cc3)cnc2O[C@H]1CN(C)Cc1cccnc1	-2.4
CN1c2ccc(-c3ccccc3F)cc2[C@H]2[C@H](CCN2S(=O)(=O)c2ccccc2F)[C@H]1CO	-99.7
C[C@H](O)C#Cc1cnc2c(c1)C(=O)N([C@H](C)CO)C[C@@H](C)[C@H](CN(C)Cc1cncnc1)O2	-1.4
COCC(=O)N(C)C[C@H]1Oc2cc(-c3ccccc3)ccc2S(=O)(=O)N([C@@H](C)CO)C[C@@H]1C	-12.5
CO[C@H]1CN(C)C(=O)c2ccc(NC(=O)Nc3cccc(F)c3)cc2OC[C@H](C)N(C)C[C@H]1C	-11.4

Source: PubChem
